Test systems include RPMI-8226 leukemia; OVCAR-8 ovarian; OVCAR-5 ovarian; OVCAR-4 ovarian; SK-OV-3 ovarian; IGROV1 ovarian; OVCAR-3 ovarian; HS 578T breast; NCI/ADR-RES ovarian; T-47D breast; BT-549 breast; MDA-MB-435 melanoma; SW-620 colon; MCF7 breast; HCT-116 colon; HCC-2998 colon; KM12 colon.
Common to all, as to assay: NCI-60 one-dose screen, 48 h (100 = growth as untreated, 0 = no growth, -100 = all killed)
Common to all, as to settings: 10 µM

Compounds without any hit were thinned out: in the full panel of roughly 83,000, 20% have a hit.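 Cell lines were cultured in 96-well plates, exposed to a single compound concentration, and assessed for percent growth 48 hours later.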 Unmarked numbers belong to inactive results. Calls of active or inactive are those of the source. The calls were made as follows: active = growth percent below 10; inactive = the rest.

With `N#Cc1c(-c2ccccc2)nc(SCC(=O)N2CCOCC2)[nH]c1=O`, the growth in the assay on RPMI-8226 leukemia is 99%; in the assay with OVCAR-8 ovarian it was 99.3%; in the assay on OVCAR-5 ovarian it was 103%; in the assay on OVCAR-4 ovarian it was 104%; with SK-OV-3 ovarian it was 90.7%; in the assay with IGROV1 ovarian, 112%. In addition, the growth with OVCAR-3 ovarian is 110%; in the assay on HS 578T breast, 108%; in the assay on NCI/ADR-RES ovarian it was 103%; with T-47D breast, 93.4%; in the assay on BT-549 breast, 88.2%; with MDA-MB-435 melanoma, 112%. For the same compound, the growth was 106% in the assay with SW-620 colon; 89.7% in the assay on MCF7 breast; 99.9% in the assay on HCT-116 colon; 109% in the assay with HCC-2998 colon; 114% in the assay on KM12 colon.

Turning to `C[C@]12CC[C@H]3[C@@H](CC=C4C[C@@H](O)CC[C@@]43C)[C@@H]1CC[C@@H]2C(=O)C/C=N/O`, the growth is 59.6% in the assay with RPMI-8226 leukemia; 91.9% in the assay on OVCAR-8 ovarian; 106% in the assay with OVCAR-5 ovarian; 83.6% in the assay with OVCAR-4 ovarian; 97.1% in the assay on SK-OV-3 ovarian; 76.7% in the assay on IGROV1 ovarian. Also, the growth was 89.8% in the assay on OVCAR-3 ovarian; 92.5% with HS 578T breast; 84.4% in the assay on NCI/ADR-RES ovarian; 77.2% with T-47D breast; 90.2% in the assay with BT-549 breast; 97.1% with MDA-MB-435 melanoma. The growth in the assay on SW-620 colon was 102%; in the assay on MCF7 breast it was 95.6%; in the assay on HCT-116 colon, 79.1%; with HCC-2998 colon, 94.1%; in the assay with KM12 colon, 96.6%.

For `Nc1nc2c(ncn2C2OC3COP(=O)(O)OC4C(COP(=O)(O)OC2C3O)OC(n2cnc3c(N)ncnc32)C4O)c(=O)[nH]1` (centres undefined), the growth with RPMI-8226 leukemia was 99.4%; in the assay on OVCAR-8 ovarian, 102%; in the assay with OVCAR-5 ovarian it was 103%; with OVCAR-4 ovarian, 105%; in the assay on SK-OV-3 ovarian, 87.3%; in the assay on IGROV1 ovarian it was 109%. For the same compound, the growth is 107% in the assay on OVCAR-3 ovarian; 105% in the assay with HS 578T breast; 102% with NCI/ADR-RES ovarian; 84.4% in the assay with T-47D breast; 90% in the assay with BT-549 breast; 105% in the assay on MDA-MB-435 melanoma. The growth in the assay on SW-620 colon was 107%; in the assay on MCF7 breast, 109%; in the assay on HCT-116 colon, 94%; with HCC-2998 colon, 99.3%; in the assay on KM12 colon, 104%.

On to `CCOC(=O)c1ccc(NC(=O)Nc2nncs2)cc1`, for which the growth is 6.49% (active) in the assay with RPMI-8226 leukemia; 10.8% in the assay with OVCAR-8 ovarian; 42.4% with OVCAR-5 ovarian; 49.9% in the assay on OVCAR-4 ovarian; 3.12% (active) with SK-OV-3 ovarian; 16.5% in the assay on IGROV1 ovarian. In addition, the growth in the assay on OVCAR-3 ovarian is -32.7% (active); in the assay on HS 578T breast it was 25.3%; with T-47D breast it was 49.3%; in the assay on BT-549 breast it was 13.7%; in the assay with MDA-MB-435 melanoma it was -41.3% (active); in the assay on SW-620 colon, 18%. For the same compound, the growth was 21.7% in the assay with MCF7 breast, 12.6% in the assay on HCT-116 colon, 18.8% in the assay with HCC-2998 colon and 12.4% in the assay with KM12 colon.

For `CCCCCc1cc[n+](CC(=O)c2ccc(Cl)cc2)cc1`, the growth in the assay on RPMI-8226 leukemia was 91.5%; in the assay with OVCAR-8 ovarian it was 98.8%; with OVCAR-5 ovarian it was 71.4%; with OVCAR-4 ovarian, 96.3%; in the assay with IGROV1 ovarian it was 86.5%; in the assay with OVCAR-3 ovarian, 59.8%. Further, the growth was 95.9% in the assay on HS 578T breast; 99.7% in the assay with NCI/ADR-RES ovarian; 90.6% in the assay with T-47D breast; 86.6% in the assay with BT-549 breast; 86.7% with MDA-MB-435 melanoma; 83.2% with SW-620 colon. Besides, the growth was 89.7% with MCF7 breast, 59% with HCT-116 colon, 91% with HCC-2998 colon and 73.4% in the assay with KM12 colon.

Take `CCOC(=O)[C@@H](Cc1ccccc1)NC(=O)c1[nH]c2ccc(Cl)cc2c(=O)c1C`: the growth in the assay on RPMI-8226 leukemia was 83.1%; in the assay with OVCAR-8 ovarian, 97.8%; in the assay on OVCAR-5 ovarian it was 106%; in the assay with OVCAR-4 ovarian, 102%; with SK-OV-3 ovarian it was 100%; in the assay with IGROV1 ovarian, 96.2%. The growth was 111% with OVCAR-3 ovarian; 94.2% in the assay on HS 578T breast; 106% with NCI/ADR-RES ovarian; 87.1% with T-47D breast; 108% in the assay on BT-549 breast; 103% with MDA-MB-435 melanoma. Also, the growth with SW-620 colon was 96.3%; with HCT-116 colon, 65.2%; in the assay with HCC-2998 colon it was 87.6%; in the assay with KM12 colon, 97%.

In the case of `CCCCCCCCCCCCCCCCn1cc[n+](C)c1`, the growth is 15.8% in the assay with RPMI-8226 leukemia; -53.7% (active) in the assay on OVCAR-8 ovarian; -67.5% (active) in the assay with OVCAR-5 ovarian; -54.8% (active) with OVCAR-4 ovarian; -33.8% (active) in the assay on SK-OV-3 ovarian; -67.1% (active) in the assay on IGROV1 ovarian. The growth in the assay with OVCAR-3 ovarian was -24.8% (active); in the assay with HS 578T breast, -48.4% (active); in the assay with NCI/ADR-RES ovarian, 37.1%; in the assay on T-47D breast, -0.127% (active); in the assay with BT-549 breast it was -65.2% (active); in the assay with MDA-MB-435 melanoma, -55.8% (active). Further, the growth was -66.7% (active) in the assay on SW-620 colon; -79.9% (active) with MCF7 breast; -87.2% (active) in the assay with HCT-116 colon; -94.4% (active) in the assay on HCC-2998 colon; -83.9% (active) in the assay on KM12 colon.

For the compound `O=C1CC[C@@H](C(=O)N[C@H]2CSSC[C@@H](C(=O)NCCc3ccccc3)NC(=O)[C@H](Cc3ccccc3)NC(=O)[C@@H]3CCCN3C(=O)[C@@H]3CCCN3C2=O)N1`, the growth with RPMI-8226 leukemia is 108%; with OVCAR-8 ovarian, 104%; in the assay on OVCAR-5 ovarian, 90.4%; in the assay with OVCAR-4 ovarian, 105%; with SK-OV-3 ovarian, 97.5%; with OVCAR-3 ovarian, 104%. Moreover, the growth is 101% in the assay on HS 578T breast; 99.8% with NCI/ADR-RES ovarian; 25.3% in the assay with T-47D breast; 106% in the assay on BT-549 breast; 109% in the assay with MDA-MB-435 melanoma; 102% in the assay on SW-620 colon. The growth with MCF7 breast is 95.8%; with HCT-116 colon it was 95.8%; in the assay with HCC-2998 colon, 94.3%; with KM12 colon it was 105%.

With `COc1cc(CSc2nc3ccc(C)cc3c(=O)n2-c2ccccc2)cc(OC)c1OC`, the growth is 54.9% with RPMI-8226 leukemia; 52.9% in the assay with OVCAR-8 ovarian; 46.4% in the assay with OVCAR-5 ovarian; 57.2% in the assay on OVCAR-4 ovarian; 13.6% in the assay with SK-OV-3 ovarian; 33.2% in the assay on IGROV1 ovarian. Besides, the growth is -1.43% (active) in the assay with OVCAR-3 ovarian; 28.2% with HS 578T breast; 17.8% with NCI/ADR-RES ovarian; 28.2% in the assay on T-47D breast; 19.6% in the assay with BT-549 breast; -20% (active) in the assay on MDA-MB-435 melanoma. Besides, the growth with SW-620 colon is 29.7%; with MCF7 breast it was 19.9%; in the assay on HCT-116 colon, 26.6%; with HCC-2998 colon, 49.7%; with KM12 colon, 25.3%.

For the origin of these results see PubChem BioAssay (NCI).
